High-throughput results as filed in PubChem BioAssay.
An excerpt weighted towards active compounds, which were near 3.7% of everything screened.
p53 reactivator – qHTS assay for re-activators of p53 using a Luc reporter. H1299 p53-A138V BP100-luciferase reporter, luminescence, 24 h. Potency, µM (doses to about 92.2 µM), without a hit: at the highest dose activity change, positive = activation, usual class: activators. actives 0.063% (n = 320,000); also: potency is read from the fitted curve at half-maximal effect; % of control where 0% means no effect; nearly all actives have a fitted effect of over 45% in size
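p53-null H1299 cells stably carrying temperature-sensitive p53-A138V and a BP100-luciferase reporter were pinned with compounds (4-point, 1:5 series) and held 24 hrs at 37 deg C. Luminescence was read 10 min after detection reagent.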
ClpP mod – qHTS Assay for Activators of ClpP; AID 651965, 2013; actives 1.9% (n = 340,000); purified B. subtilis ClpP, FRET peptide cleavage, 20 min; Potency, µM (doses to about 57.5 µM), inactives show at the highest dose activity change, negative = active; ATP-dependent Clp protease proteolytic subunit (Bacillus subtilis (strain 168)), P80244; active = well fitted falling curve with a large enough effect; inconclusive = small, poorly fitted or top-dose-only effect; inactive = no such curve, though single readings can be large or run the other way; also: potency is read from the fitted curve at half-maximal effect; the source files actives as falling curves though it sought activators and does not explain the sign; nearly all actives have a fitted effect of over 65% in size
Target sequence (P80244 whole entry, looked up): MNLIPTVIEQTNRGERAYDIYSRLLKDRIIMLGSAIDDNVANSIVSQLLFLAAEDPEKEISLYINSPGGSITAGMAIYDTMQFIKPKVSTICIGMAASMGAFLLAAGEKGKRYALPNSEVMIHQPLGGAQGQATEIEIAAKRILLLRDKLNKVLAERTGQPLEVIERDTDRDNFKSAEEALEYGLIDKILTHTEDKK
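ClpP 10 microg/mL final, pH 8 Tris/KCl buffer with BSA, glycerol, Tween-20; compound pinned in; FRET-FV substrate; RT 20 min; Ex320/Em430; ΔFRET vs ADEP 5.8 microM, DMSO, no enzyme.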
Nrf2 activator – qHTS of Nrf2 Activators; AREc32 ARE-luciferase reporter (MCF7-derived line), luminescence, 24 h; Potency, µM (top dose mostly 46.1 µM), for inactives: at the highest dose activation, hits mostly activators; actives 0.31% (n = 410,000); also: potency is read from the fitted curve at half-maximal effect; % of control where 0% means no effect; nearly all actives have a fitted effect of over 65% in size
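Quantitative high-throughput format: AREc32 reporter cells, 1000 per well, received compound by pin transfer and were incubated 24 hr at 37 deg C, 5% CO2, before Steady-Glo luminescence detection.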
Nrf2 inh – Nrf2 qHTS screen for inhibitors; actives 2.1% (n = 360,000); AID 504444, 2011; Potency, µM (series often up to 46 µM), inactives show at the top dose activity change, negative = inhibition, actives largely listed as inhibitors; A549 ARE-Fluc reporter, luciferase luminescence, 18-24 h; also: potency is read from the fitted curve at half-maximal effect; % is scaled to controls: 0 for no effect and ±100 for the full control effect; nearly all actives have a fitted effect of over 60% in size
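Concentration-response testing used A549 ARE_Fluc cells at 5000 cells/well. Following an 18-24 h compound incubation, viability was read by fluorescence (Ex 405/Em 525) and luciferase output by luminescence.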
miR-21 act – qHTS Assay for Modulators of miRNAs and/orActivators of miR-21; AID 2288, 2010; Potency, µM (series often up to 38.3 µM), without a hit: at the highest dose activity change, positive = activation, most hits filed as activators; HeLa miR-21 FLuc reporter, luciferase, 48 h; 340,000 tested, under 10 active;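 also: % of control where 0% means no effect; miR-21 action dims this reporter so a rising signal means less miR-21 action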
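HeLa cells stably expressing CMV-driven firefly luciferase with a downstream miR-21 binding sequence, endogenously expressing miR-21, were treated with titrations (up to about 40uM final) for 48 hours at 37 degree Celsius. Luciferase luminescence was read after lysis.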
A549 tox – Nrf2 qHTS screen for inhibitors: counterscreen for cytotoxicity. A549 ARE-Fluc cells, CellTiter-Fluor viability, 18-24 h. Potency, µM (top dose mostly 46 µM), for the others: top-dose activity change, negative = cytotoxicity, most hits filed as inhibitors. actives 0.16% (n = 390,000). AID 504648, 2011; also: potency is read from the fitted curve at half-maximal effect; % is scaled to controls: 0 for no effect and ±100 for the full control effect
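Cytotoxicity counterscreen: CellTiter-Fluor fluorescence was measured in A549 ARE_Fluc cells after 18-24 h of compound exposure in a concentration series. The subsequent BugLite luminescent read reports ARE-luciferase activity.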
Starred values were filed as active, the others as inactive. Unless noted, calls follow the shape of the dose curve; as a rule, active = well fitted curve in the direction sought with a large enough effect; inconclusive = small, poorly fitted or top-dose-only effect, or another doubt; inactive = no such curve, though single readings can be large; an effect the other way counts as inactive or inconclusive.

For CN(C)c1ccc(CN2CCc3nc(N4CCN(c5ccccn5)CC4)ncc3C2)cc1 the results were ClpP mod 6%, Nrf2 activator -1%, miR-21 act inconclusive and A549 tox -27%.
For C[n+]1c(-c2ccccc2)c2cc(N)ccc2c2ccc(N)cc21 the results were ClpP mod 1%, Nrf2 activator -3%, Nrf2 inh 1.8µM*, miR-21 act inconclusive and A549 tox inconclusive.
Screening CCOc1ccc(CCNC(=O)c2ccc(CS(=O)(=O)c3ccccc3C)o2)cc1OCC returned ClpP mod -3%, Nrf2 activator 4%, Nrf2 inh inconclusive, miR-21 act 21% and A549 tox -5%.
Screening CCCC1=Nc2cc(C(=O)NCCc3ccc(OC)cc3OC)ccc2Sc2ccccc21 returned ClpP mod -6%, Nrf2 activator 0%, Nrf2 inh 18µM*, miR-21 act inconclusive and A549 tox 7%.
For Fc1ccc(CCNCc2ccc(Cl)c(Cl)c2)cc1 the results were p53 reactivator -5%, ClpP mod -4%, Nrf2 activator 0%, Nrf2 inh 12µM*, miR-21 act 1% and A549 tox inconclusive.
Screening O=C1/C(=C/c2ccc(F)cc2)Oc2cc(OC(=O)N3CCOCC3)ccc21 returned p53 reactivator 2%, ClpP mod 18µM*, Nrf2 activator 0%, Nrf2 inh 3%, miR-21 act -17% and A549 tox 2%.
For CC(C)Nc1ccc(Nc2ccccc2)cc1 the results were p53 reactivator -24%, ClpP mod -1%, Nrf2 activator 3%, Nrf2 inh -23% and A549 tox 0%.
CC(c1ccccc1)[n+]1ccccc1 (configuration not stated) was read as p53 reactivator -2%, ClpP mod 1%, Nrf2 activator -1%, Nrf2 inh 18µM* and A549 tox -3%.
Screening Cc1[nH]c(=O)[nH]c(=O)c1/C=C/C(=O)OCC(C)C returned p53 reactivator -11%, ClpP mod inconclusive, Nrf2 activator 1%, Nrf2 inh -2%, miR-21 act -18% and A549 tox -5%.
Screening CCc1ccc(CNCCc2ccc(F)cc2)cc1 returned p53 reactivator 13%, ClpP mod 2%, Nrf2 activator 2%, Nrf2 inh -8%, miR-21 act 1% and A549 tox 0%.
`CN(C)CCN(Cc1ccccc1)c1ccnc(N(C)C)c1C#N` gave p53 reactivator 5%, ClpP mod 32µM*, Nrf2 activator 0%, miR-21 act -5% and A549 tox -1%.
For CCN(CC(=O)Nc1ccccc1C(F)(F)F)C(=O)CCSc1ccc(F)cc1 the results were p53 reactivator -4%, ClpP mod 13µM*, Nrf2 activator 2%, Nrf2 inh inconclusive and A549 tox -17%.
Screening O=c1[nH]c(O)c(N=Nc2ccc(Cl)c(S(=O)(=O)Nc3ccccc3Cl)c2)c(=O)[nH]1 returned p53 reactivator 25%, ClpP mod -2%, Nrf2 activator inconclusive, Nrf2 inh inconclusive and A549 tox -8%.
Screening Cc1cc2c(cc1C)-n1c(-c3ccccc3)c3c(=O)n(C)c(=O)n(C)c3c1C(c1ccco1)N2 (configuration not stated) returned ClpP mod -2%, Nrf2 activator 0%, Nrf2 inh inconclusive, miR-21 act 18% and A549 tox 0%.
Screening O=C(Nc1ccc(Oc2ccc(Cl)cc2)c(Cl)c1)c1cc(I)cc(I)c1O returned p53 reactivator 6%, ClpP mod 1%, Nrf2 activator 0%, Nrf2 inh inconclusive, miR-21 act 0% and A549 tox inconclusive.
